From PubChem BioAssay (Tox21)
Values joined by “and” are separate entries in the source; they are usually repeats but may differ in a detail not shown here. Equal values may be shown once. Inconclusive results are not listed. More than one record can exist for a structure, and the calls need not agree. Active and inactive are the calls of the source. Calls come from the whole dose curve; as a rule, active = well fitted inhibition curve with a large enough effect in the repeat runs; inconclusive = weak or mixed curves; inactive = no such curve, though single readings can be large or run the other way.

biological target: Aromatase (Homo sapiens) (UniProt P11511); experiment: qHTS assay to identify aromatase inhibitors (AID 743083); conditions: MCF-7 aro ERE, testosterone-driven ERE luciferase, 24 h; series mostly up to 70.3 µM; activity, negative = inhibition: at the top concentration; note: nearly all actives have a fitted effect of over 55% in size
Sequence (P11511 whole entry, looked up): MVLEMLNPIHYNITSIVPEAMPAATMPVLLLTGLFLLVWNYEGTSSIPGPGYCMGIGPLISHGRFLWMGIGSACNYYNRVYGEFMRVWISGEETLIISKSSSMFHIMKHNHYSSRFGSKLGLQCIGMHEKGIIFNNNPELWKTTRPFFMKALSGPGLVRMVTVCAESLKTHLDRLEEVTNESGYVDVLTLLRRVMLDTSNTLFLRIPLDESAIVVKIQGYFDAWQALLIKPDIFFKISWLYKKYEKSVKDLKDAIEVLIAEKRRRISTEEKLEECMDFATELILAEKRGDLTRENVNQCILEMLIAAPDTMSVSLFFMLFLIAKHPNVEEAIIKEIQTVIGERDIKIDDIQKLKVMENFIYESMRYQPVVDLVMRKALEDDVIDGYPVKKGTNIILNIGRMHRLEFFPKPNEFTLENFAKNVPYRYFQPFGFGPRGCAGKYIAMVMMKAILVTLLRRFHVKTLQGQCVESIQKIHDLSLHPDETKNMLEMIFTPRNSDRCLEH
% is set by controls: 0 for no effect and ±100 for the full control effect; potency is the fitted concentration of half-maximal effect.

**Q.** For CC1(C)CCC(Cc2ccc(Cl)cc2)C1(O)Cn1cncn1 (centres undefined), which Potency is on record?
**A.** 30.6 µM (active)

**Q.** Which “activity, negative = inhibition” value does the source give for CCOP(=O)(OCC)SCCSCC here?
**A.** 6.71% (inactive)

**Q.** CCCCCCCCCCOC(=O)c1ccccc1C(=O)OCCCCCCCCCC was tested. Which “activity, negative = inhibition” value did it give?
**A.** 29.6% (inactive)

**Q.** With Cc1cc(=O)[nH]o1 as the molecule, how does the “activity, negative = inhibition” value read?
**A.** 12.7% [at 95 µM] (inactive)

**Q.** C=CC(C)=O was tested. Which “activity, negative = inhibition” value did it give?
**A.** -16.7% (inactive)

**Q.** Which “activity, negative = inhibition” value does the source give for O=C1C(=O)c2cccc3cccc1c23 here?
**A.** -7.1% (inactive)

**Q.** For Clc1cc(C(Cl)(Cl)Cl)cnc1Cl, which Potency is on record?
**A.** 24.3 µM (active)

**Q.** CCOP(=O)(OCC)O/C(=C/Cl)c1ccc(Cl)cc1Cl was tested. Which Potency did it give?
**A.** 27.3 µM (active)

**Q.** For BrCCCCBr, which “activity, negative = inhibition” value is on record?
**A.** -4.81% (inactive)

**Q.** For S=C=NCc1ccccc1, which “activity, negative = inhibition” value is on record?
**A.** 20.5% [at 95 µM] (inactive)

**Q.** C=CC(=O)OC(C)(C)C was tested. Which “activity, negative = inhibition” value did it give?
**A.** 2.71% (inactive)

**Q.** For CC(O)(CS(=O)(=O)c1ccc(F)cc1)C(=O)Nc1ccc(C#N)c(C(F)(F)F)c1 (centres undefined), which Potency is on record?
**A.** inactive

**Q.** With Clc1ccc(C2(Cn3cncn3)CC(Br)CO2)c(Cl)c1 (centres undefined) as the molecule, how does the Potency read?
**A.** 17.1 µM (active)

**Q.** For O=C(NCc1cccnc1)Nc1ccc([N+](=O)[O-])cc1, which “activity, negative = inhibition” value is on record?
**A.** -4.32% (inactive)

**Q.** CCOP(=S)(Oc1ccc([N+](=O)[O-])cc1)c1ccccc1 (centres undefined) was tested. Which “activity, negative = inhibition” value did it give?
**A.** -5.47% (inactive)

**Q.** How did the “activity, negative = inhibition” value turn out when Cc1c(F)c(F)c(COC(=O)C2C(/C=C(\Cl)C(F)(F)F)C2(C)C)c(F)c1F (centres undefined) was run?
**A.** -0.491% (inactive)

**Q.** For O=C(CBr)OCc1ccccc1, which “activity, negative = inhibition” value is on record?
**A.** 13.8% (inactive)

**Q.** For COP(=O)(OC)O/C(=C/Cl)c1cc(Cl)c(Cl)cc1Cl, which Potency is on record?
**A.** 40.7 µM (active)

**Q.** With N#Cc1ccc(Cl)cc1 as the molecule, how does the “activity, negative = inhibition” value read?
**A.** 8.02% (inactive)

**Q.** For ClCCCCBr, which “activity, negative = inhibition” value is on record?
**A.** 26.5% [at 95 µM] (inactive)

**Q.** With CCOP(=S)(OCC)Oc1cc(Cl)c(Br)cc1Cl as the molecule, how does the “activity, negative = inhibition” value read?
**A.** -6.96% (inactive)

**Q.** For O=C(O)C(F)(F)C(F)(F)C(F)(F)C(F)(F)C(F)(F)C(F)(F)C(F)(F)C(F)(F)C(F)(F)F, which “activity, negative = inhibition” value is on record?
**A.** 43.1% (inactive)

**Q.** How did the “activity, negative = inhibition” value turn out when O=C(O)CC(Cl)C(=O)O (centres undefined) was run?
**A.** 21.9% [at 95 µM] (inactive)

**Q.** With C(=NC1CCCCC1)=NC1CCCCC1 as the molecule, how does the Potency read?
**A.** inactive and 1.37 µM (active)
